Measured values: the supplement of paper PMC4466236
In all, about 33,000 sequences were measured (“E-score (dimensionless, -0.5 to 0.5)”: median about -0.058, highest 2% from about 0.35 on). What follows is part of a selection rich in the highest values, with near analogues and random picks from the rest.

tested on: MvaT; test: PBM 8-mer E-score (mean of HK and ME arrays) (E-score (dimensionless, -0.5 to 0.5)); higher = stronger relative binding preference
Procedure: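 Protein binding microarray: GST-tagged full-length MvaT (P. aeruginosa PAO1) bound to two universal double-stranded 60-mer arrays (ME and HK), each with a constant 25-mer primer and a variable 35-mer region covering all 8-mers. The 8-mer E-score (rank-based, range -0.5 to 0.5, >0.45 = specific binding) is the mean of the two arrays.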

Sequence	PBM 8-mer E-score
CGTTAGCA	-0.0988
AACAATTC	0.27
CCAATTCA	-0.0716
AATATACT	0.421
ATATAGCG	0.333
AATTTAAT	0.431
CTATTGTA	0.34
CATAATTC	0.223
AGCAAAAA	0.0929
CTCGGAAG	-0.0476
ACATGTAC	0.243
TACATATA	0.402
GATACTAA	0.213
CTCGCAGC	-0.11
CTAAATCA	0.0639
AATAAGAG	0.222
CCCCGTGA	-0.306
ATAAGTAC	0.305
CCTCAAAC	-0.125
GTAATGAA	0.00633
CCAAACGC	-0.0718
GATATCAC	0.119
ATGTGTTA	0.258
AAATAAAA	0.419
AGAATAAT	0.411

Sequence	PBM 8-mer E-score
AATAATGC	0.384
ATTATTCG	0.378
GCGAGCCA	-0.16
GATTCTGA	-0.00658
AGAATTTA	0.262
CTAATAGA	0.184
AGAAATAT	0.356
CAAATATC	0.233
AGAAATCA	-0.0327
GGTTATTA	0.285
GATATAGC	0.127
ACCTAACA	-0.00971
ACTAGTAA	0.24
AAAAGTCA	0.0201
ATTTAATA	0.411
GAATACTA	0.212
CCTATTAC	0.151
CATAAATC	0.163
ACAGATAC	0.102
GAGATAAC	0.0136
AAATTTAA	0.408
ACGGAAGG	-0.218
GAGACCAC	-0.107
AACTTTCT	0.22
TTTAAAAA	0.363

Sequence	PBM 8-mer E-score
TTAATGAA	0.393
GAGTAGAA	0.0154
AAACCCTT	-0.0425
TAAAATCA	0.198
TAATAGGA	0.222
CTATATCC	0.123
CTATTAAG	0.17
AAAGCCTA	0.125
ATACCGAG	-1.06e-05
AGATCGCG	-0.153
AAATAAAG	0.405
GTAAATGA	0.222
AATGTAAC	0.267
GTAGTGTA	0.0767
AAATTATT	0.401
TATTCGGA	-0.000615
GAACTTAA	0.263
AGTAAATG	0.175
CATATAAG	0.35
AGATGAGA	0.0308
TCATACAA	0.0994
AAATATTA	0.438
ACTGGACG	-0.0771
CTATAGTA	0.223
AAACTAAA	0.357

Sequence	PBM 8-mer E-score
CGAGATCA	-0.0866
AATCTCGA	0.179
AGATTTAA	0.273
TAATTCAA	0.346
CTATACTC	-0.0354
GAAGTTCA	0.16
GCTTAAAC	0.121
ATTATACG	0.274
GCAATAAA	0.214
ATAAATAA	0.442
CGTAAGAC	-0.107
ACACATAA	0.273
AGTCTTAC	0.0995
AACATTAA	0.397
ATCCAGAA	0.0751
GCTTAACA	0.0832
ACAGGCAC	-0.193
GTACCTTA	0.119
AATATCAC	0.407
GTGCGTTA	0.133
AAGTTTAG	0.288
TGATAAAA	0.258
GCCGCTCA	-0.105
AATAACGA	0.326
CCTAAATA	0.226

Sequence	PBM 8-mer E-score
ATCATTCC	-0.0603
AAATAATG	0.387
CCTATAAA	0.211
GTAGTGCA	-0.115
CCTTTGAG	-0.158
CTATTATA	0.44
ATTATATA	0.47
ACTCTGGC	-0.165
GAATATAC	0.298
TAACTAAA	0.312
ATTTATCG	0.291
TACACATA	0.242
AGTAATAC	0.297
CAACATTA	0.293
CCTACGAG	-0.148
AAAATTGA	0.224
CTGATAAC	0.136
CCAATATA	0.367
CATATTCA	0.184
CTATTTGA	0.229
CAACAATA	0.289
CATGATAC	0.111
CTTAACTA	0.305
ATGTATTA	0.399
TATATGCA	0.412

Sequence	PBM 8-mer E-score
GAAACGGA	-0.164
ACTATATG	0.306
CCAATTAA	0.306
AATCTGCT	-0.0198
AAGTAATC	0.186
GAGTATTA	0.269
ATATACTA	0.422
ATTACTTA	0.334
CGATAGTC	-0.0515
ATACACTC	0.143
GTATACAA	0.319
CGCTTTAA	0.0497
AATTTCCC	0.207
AACCGCTC	-0.22
CACATAAC	0.209
TCAAATAA	0.28
ATAATGCG	0.271
AATTGAGC	0.0577
TCATATAA	0.379
TTGTTAAA	0.346
ATTTGTTC	0.206
TATATCAA	0.352
AAATATAG	0.332
AAAAATAT	0.377
ATAAGTCA	0.17

Sequence	PBM 8-mer E-score
CATTCCCC	-0.183
ATACCAAG	-0.0486
AGTTCGAT	0.171
ACGGGGAT	-0.00987
CAATATAA	0.404
ATGTATAA	0.35
AAACTTAA	0.326
AGGACTCG	-0.265
GAACTAAA	0.338
CCTCGTGA	-0.253
GGGTATTA	0.288
ACTTAAAA	0.226
AGTTATAT	0.437
GTCTAATA	0.269
CGTAATAG	0.173
ACTTATGA	0.248
ATTATAAC	0.415
ATATTTAC	0.36
ACGTATGA	-0.1
ACAAATAG	0.268
ACAGGAAA	0.0933
AGGGCATG	-0.207
GACTAGTC	-0.0899
AATTAAAT	0.452
GCATTATA	0.309
